Common to all, as to assay: DAPPL (digital affinity profiling via proximity ligation, sequencing); 10 mM Tris-HCl pH 7.5, 50 mM NaCl, 1 mM DTT, 4% glycerol, room temperature, 30 min; GST-TFs on glutathione beads, 16-mer random dsDNA library, 0.1% formaldehyde crosslink after washing; high values mean tight binding
In one assay the target is T1, FEV (Homo sapiens, UniProt Q99581 1-238).
T1 sequence: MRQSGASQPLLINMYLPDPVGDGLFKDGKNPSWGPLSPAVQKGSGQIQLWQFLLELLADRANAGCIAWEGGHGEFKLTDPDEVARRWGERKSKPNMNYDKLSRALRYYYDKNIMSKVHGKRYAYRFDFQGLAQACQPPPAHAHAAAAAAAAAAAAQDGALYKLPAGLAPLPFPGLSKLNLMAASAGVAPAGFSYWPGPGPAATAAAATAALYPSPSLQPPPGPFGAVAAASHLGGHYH
The settings on record: protein: recombinant; tags: N-terminal GST; dsDNA, one strand shown. The procedure, abridged: (§1)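 Binding signal is each hexamer's read frequency for a factor divided by its frequency in the tag-only sample. The factors were GST-fused human transcription factors from yeast, captured on glutathione beads, DNA-barcoded and pooled with that sample. Pools were incubated with 200 nmole of a random double-stranded 16-mer DNA library in Tris/NaCl/DTT/glycerol buffer at room temperature for 30 min, then washed, crosslinked with 0.1% formaldehyde, proximity-ligated with BsaI/T4 ligase (1 h, 37 °C), PCR-amplified and sequenced on an Illumina NextSeq500.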

The next assay addresses ETV5 (Homo sapiens, UniProt P41161 1-510). The settings on record: protein: recombinant; tags: N-terminal GST; dsDNA, one strand shown. In a few lines: as §1
The target in a further assay is HSF1 (Homo sapiens, UniProt Q00613 1-529). The following applies: protein: recombinant; tags: N-terminal GST; chain copies: 3; dsDNA, one strand shown. In a few lines:
as §1

The next assay deals with T2, SPIC (Homo sapiens, UniProt Q8N5J4 1-248).
T2 sequence: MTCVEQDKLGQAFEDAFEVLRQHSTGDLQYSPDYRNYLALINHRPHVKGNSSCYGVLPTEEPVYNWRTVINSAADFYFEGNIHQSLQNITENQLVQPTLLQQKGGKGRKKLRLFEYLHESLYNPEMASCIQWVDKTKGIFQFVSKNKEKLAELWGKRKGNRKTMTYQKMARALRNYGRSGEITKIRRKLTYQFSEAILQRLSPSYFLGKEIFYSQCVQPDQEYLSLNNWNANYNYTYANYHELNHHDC
The settings on record: protein: recombinant; tags: N-terminal GST; dsDNA, one strand shown. In a few lines: as §1

For the next assay, the target named is ELF4 (Homo sapiens, UniProt Q99607 1-663). The following applies: protein: recombinant; tags: N-terminal GST; dsDNA, one strand shown. The procedure, abridged:
as §1

The next assay addresses T3, ELK4 (Homo sapiens, UniProt P28324-2 1-405).
T3 sequence: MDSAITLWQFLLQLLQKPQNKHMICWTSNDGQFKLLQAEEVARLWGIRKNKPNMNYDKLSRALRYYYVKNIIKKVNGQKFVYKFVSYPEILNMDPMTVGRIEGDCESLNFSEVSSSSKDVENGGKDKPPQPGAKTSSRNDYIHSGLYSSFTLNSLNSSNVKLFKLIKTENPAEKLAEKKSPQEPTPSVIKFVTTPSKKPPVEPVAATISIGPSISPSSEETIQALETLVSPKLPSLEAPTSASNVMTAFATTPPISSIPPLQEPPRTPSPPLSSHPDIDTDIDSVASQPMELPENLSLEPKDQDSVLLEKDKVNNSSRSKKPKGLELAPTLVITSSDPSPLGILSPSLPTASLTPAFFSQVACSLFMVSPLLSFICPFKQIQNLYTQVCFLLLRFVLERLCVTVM
The following applies: protein: recombinant; tags: N-terminal GST; dsDNA, one strand shown. In a few lines:
as §1

The target in another assay is T4, ETV2 (Homo sapiens, UniProt O00321 1-342).
T4 sequence: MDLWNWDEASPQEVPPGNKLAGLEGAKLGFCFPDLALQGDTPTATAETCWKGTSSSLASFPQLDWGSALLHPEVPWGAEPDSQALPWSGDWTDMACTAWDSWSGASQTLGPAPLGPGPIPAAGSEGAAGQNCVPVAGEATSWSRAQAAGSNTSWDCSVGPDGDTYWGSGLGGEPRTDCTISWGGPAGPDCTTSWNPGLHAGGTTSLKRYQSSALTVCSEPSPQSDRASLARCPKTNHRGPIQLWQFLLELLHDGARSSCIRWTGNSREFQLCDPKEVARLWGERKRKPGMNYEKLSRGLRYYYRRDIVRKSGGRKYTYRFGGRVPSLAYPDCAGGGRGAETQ
The following applies: protein: recombinant; tags: N-terminal GST; dsDNA, one strand shown. In a few lines:
as §1

A further assay deals with T5, ELF3 (Homo sapiens, UniProt P78545 1-371).
T5 sequence: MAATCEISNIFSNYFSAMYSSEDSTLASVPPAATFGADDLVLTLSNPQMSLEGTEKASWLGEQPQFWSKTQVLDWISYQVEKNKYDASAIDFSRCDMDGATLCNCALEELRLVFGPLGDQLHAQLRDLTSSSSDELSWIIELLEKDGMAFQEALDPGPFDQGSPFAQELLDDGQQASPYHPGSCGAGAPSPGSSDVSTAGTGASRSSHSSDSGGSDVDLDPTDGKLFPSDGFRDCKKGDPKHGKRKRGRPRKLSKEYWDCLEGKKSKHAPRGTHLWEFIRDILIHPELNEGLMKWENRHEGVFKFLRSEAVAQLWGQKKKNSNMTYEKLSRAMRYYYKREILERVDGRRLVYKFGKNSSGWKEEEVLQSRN
The settings on record: protein: recombinant; tags: N-terminal GST; dsDNA, one strand shown. The procedure, abridged:
as §1

The next assay has as its target CRX (Homo sapiens, UniProt O43186 1-299). The settings on record: protein: recombinant; tags: N-terminal GST; dsDNA, one strand shown. The procedure, abridged: as §1
The target of another assay is ETV1 (Homo sapiens, UniProt P50549 1-477). The following applies: protein: recombinant; tags: N-terminal GST; dsDNA, one strand shown. The procedure, abridged: as §1
The target of another assay is T6, ERF (Homo sapiens, UniProt P50548 1-548).
T6 sequence: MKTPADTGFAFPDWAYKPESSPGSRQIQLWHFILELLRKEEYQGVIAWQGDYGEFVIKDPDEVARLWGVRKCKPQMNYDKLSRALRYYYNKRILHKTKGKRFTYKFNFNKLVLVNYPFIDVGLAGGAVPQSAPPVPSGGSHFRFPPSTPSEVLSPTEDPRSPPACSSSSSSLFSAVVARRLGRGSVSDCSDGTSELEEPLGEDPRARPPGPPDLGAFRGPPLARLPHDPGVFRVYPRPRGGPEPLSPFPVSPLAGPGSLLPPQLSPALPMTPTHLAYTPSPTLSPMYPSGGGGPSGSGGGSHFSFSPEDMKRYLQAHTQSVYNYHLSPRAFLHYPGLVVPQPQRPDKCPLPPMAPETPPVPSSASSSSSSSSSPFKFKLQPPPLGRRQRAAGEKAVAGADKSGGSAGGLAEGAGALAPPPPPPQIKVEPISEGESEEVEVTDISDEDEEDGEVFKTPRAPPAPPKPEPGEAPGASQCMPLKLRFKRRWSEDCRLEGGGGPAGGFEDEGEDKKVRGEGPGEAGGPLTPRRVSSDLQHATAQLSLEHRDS
The settings on record: protein: recombinant; tags: N-terminal GST; dsDNA, one strand shown. In a few lines: as §1

In the next assay the target is T7, ETV3L (Homo sapiens, UniProt Q6ZN32 1-361).
T7 sequence: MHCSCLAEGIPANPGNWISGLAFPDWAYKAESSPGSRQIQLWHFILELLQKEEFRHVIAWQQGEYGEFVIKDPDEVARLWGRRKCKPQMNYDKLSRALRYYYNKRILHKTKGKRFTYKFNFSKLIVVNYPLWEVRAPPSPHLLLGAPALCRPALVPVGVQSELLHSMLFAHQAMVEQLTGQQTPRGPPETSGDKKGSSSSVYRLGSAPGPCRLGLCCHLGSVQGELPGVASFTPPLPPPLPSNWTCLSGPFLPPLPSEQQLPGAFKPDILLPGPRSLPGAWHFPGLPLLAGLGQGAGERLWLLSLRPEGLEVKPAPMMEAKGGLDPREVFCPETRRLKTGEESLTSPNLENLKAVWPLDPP
The following applies: protein: recombinant; tags: N-terminal GST; dsDNA, one strand shown. The procedure, abridged: as §1

The next assay deals with T8, ETS2 (Homo sapiens, UniProt P15036 1-469).
T8 sequence: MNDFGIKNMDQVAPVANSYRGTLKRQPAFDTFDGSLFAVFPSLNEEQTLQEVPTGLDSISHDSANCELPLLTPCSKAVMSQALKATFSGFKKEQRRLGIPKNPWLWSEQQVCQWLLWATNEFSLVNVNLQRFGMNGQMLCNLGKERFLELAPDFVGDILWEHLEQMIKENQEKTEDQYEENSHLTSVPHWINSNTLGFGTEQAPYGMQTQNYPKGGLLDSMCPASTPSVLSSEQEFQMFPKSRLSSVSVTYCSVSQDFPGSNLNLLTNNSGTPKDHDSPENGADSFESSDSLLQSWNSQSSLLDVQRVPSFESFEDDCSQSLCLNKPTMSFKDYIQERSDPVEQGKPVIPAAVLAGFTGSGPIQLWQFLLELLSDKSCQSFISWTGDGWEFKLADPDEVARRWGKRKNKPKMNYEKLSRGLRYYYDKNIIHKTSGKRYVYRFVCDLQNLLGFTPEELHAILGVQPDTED
The settings on record: protein: recombinant; tags: N-terminal GST; dsDNA, one strand shown. The procedure, abridged: as §1

A further assay has as its target T9, SPDEF (Homo sapiens, UniProt O95238 1-335).
T9 sequence: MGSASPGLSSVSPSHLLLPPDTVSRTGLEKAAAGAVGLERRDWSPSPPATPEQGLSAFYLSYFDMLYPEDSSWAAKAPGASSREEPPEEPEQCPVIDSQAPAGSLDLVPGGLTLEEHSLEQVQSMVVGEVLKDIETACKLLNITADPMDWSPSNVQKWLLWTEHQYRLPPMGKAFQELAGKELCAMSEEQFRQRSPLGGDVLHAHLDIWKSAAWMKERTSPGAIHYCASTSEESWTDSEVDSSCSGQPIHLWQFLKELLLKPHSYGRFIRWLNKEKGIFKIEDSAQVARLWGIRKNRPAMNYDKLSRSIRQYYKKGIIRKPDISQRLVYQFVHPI
The following applies: protein: recombinant; tags: N-terminal GST; dsDNA, one strand shown. In a few lines: as §1

In a further assay the target is T10, ETV7 (Homo sapiens, UniProt Q9Y603 1-341).
T10 sequence: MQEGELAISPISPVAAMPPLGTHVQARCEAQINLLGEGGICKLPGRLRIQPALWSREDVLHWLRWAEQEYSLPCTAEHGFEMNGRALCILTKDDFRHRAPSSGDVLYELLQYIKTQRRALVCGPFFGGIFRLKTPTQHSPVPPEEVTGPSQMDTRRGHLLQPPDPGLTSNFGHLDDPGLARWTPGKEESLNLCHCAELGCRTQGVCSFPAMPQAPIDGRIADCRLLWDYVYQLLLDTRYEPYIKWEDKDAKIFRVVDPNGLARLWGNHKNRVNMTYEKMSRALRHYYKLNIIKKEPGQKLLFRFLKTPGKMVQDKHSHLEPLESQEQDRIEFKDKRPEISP
The settings on record: protein: recombinant; tags: N-terminal GST; dsDNA, one strand shown. In a few lines:
as §1

A further assay addresses T11, ELF5 (Homo sapiens, UniProt Q9UKW6-2 1-255).
T11 sequence: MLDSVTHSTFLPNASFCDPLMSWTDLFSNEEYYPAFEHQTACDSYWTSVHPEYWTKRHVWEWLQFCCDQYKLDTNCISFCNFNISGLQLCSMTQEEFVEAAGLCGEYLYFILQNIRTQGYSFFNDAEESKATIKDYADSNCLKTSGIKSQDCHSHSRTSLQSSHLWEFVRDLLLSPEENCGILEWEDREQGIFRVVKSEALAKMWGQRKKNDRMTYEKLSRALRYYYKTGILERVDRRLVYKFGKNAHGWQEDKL
The settings on record: protein: recombinant; tags: N-terminal GST; dsDNA, one strand shown. The procedure, abridged:
as §1

For a further assay, the target named is T12, ETV3 (Homo sapiens, UniProt P41162-2 1-143).
T12 sequence: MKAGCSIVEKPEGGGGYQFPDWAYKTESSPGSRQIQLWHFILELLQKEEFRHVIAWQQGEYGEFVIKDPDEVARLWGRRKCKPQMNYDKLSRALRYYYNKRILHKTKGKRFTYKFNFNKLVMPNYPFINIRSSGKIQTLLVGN
The settings on record: protein: recombinant; tags: N-terminal GST; dsDNA, one strand shown. In a few lines: as §1

Another assay concerns the target ETV6 (Homo sapiens, UniProt P41212 1-452). The settings on record: protein: recombinant; tags: N-terminal GST; dsDNA, one strand shown. In a few lines: as §1

ETV6, sequence (P41212 whole entry): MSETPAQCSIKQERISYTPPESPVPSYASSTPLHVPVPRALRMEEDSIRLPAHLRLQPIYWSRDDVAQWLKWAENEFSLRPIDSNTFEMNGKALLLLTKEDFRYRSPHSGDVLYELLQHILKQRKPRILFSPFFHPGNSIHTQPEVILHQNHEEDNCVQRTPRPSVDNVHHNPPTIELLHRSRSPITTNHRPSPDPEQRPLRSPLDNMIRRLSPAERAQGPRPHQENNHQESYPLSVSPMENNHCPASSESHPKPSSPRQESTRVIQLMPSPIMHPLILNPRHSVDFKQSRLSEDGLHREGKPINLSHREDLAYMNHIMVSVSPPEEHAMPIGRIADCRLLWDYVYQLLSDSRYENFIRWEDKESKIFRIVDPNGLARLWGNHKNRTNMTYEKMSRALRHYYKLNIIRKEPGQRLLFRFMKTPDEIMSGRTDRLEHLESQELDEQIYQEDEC
ELF4, sequence (Q99607 whole entry): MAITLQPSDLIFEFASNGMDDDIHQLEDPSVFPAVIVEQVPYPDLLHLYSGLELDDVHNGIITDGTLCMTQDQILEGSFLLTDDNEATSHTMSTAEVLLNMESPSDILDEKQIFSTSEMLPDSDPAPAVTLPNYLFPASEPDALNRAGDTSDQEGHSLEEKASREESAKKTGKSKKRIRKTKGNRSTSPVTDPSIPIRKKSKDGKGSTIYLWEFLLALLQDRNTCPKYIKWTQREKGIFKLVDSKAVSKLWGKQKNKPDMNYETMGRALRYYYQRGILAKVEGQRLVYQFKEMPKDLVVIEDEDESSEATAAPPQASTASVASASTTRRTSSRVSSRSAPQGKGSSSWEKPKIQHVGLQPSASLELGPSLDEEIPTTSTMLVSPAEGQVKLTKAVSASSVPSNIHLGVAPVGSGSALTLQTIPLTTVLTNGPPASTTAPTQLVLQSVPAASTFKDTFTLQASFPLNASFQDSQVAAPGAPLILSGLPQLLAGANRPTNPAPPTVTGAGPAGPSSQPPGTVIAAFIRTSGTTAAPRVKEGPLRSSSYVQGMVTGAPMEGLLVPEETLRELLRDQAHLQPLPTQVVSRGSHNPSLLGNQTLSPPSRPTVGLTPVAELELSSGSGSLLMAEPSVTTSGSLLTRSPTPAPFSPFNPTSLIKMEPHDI
HSF1, sequence (Q00613 whole entry): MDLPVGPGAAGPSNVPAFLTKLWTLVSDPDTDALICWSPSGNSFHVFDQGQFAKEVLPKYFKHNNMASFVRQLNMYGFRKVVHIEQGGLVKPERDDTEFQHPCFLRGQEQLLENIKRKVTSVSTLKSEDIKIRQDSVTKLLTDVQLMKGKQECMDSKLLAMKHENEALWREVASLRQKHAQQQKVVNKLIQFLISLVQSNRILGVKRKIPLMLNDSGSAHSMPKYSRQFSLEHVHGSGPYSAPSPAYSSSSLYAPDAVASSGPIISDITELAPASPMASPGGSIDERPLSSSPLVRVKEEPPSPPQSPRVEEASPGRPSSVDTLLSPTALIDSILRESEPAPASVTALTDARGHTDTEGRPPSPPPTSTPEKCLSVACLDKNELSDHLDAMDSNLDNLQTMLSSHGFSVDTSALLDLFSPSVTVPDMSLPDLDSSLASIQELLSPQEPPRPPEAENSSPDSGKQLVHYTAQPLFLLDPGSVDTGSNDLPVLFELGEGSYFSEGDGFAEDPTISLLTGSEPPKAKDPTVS
ETV1, sequence (P50549 whole entry): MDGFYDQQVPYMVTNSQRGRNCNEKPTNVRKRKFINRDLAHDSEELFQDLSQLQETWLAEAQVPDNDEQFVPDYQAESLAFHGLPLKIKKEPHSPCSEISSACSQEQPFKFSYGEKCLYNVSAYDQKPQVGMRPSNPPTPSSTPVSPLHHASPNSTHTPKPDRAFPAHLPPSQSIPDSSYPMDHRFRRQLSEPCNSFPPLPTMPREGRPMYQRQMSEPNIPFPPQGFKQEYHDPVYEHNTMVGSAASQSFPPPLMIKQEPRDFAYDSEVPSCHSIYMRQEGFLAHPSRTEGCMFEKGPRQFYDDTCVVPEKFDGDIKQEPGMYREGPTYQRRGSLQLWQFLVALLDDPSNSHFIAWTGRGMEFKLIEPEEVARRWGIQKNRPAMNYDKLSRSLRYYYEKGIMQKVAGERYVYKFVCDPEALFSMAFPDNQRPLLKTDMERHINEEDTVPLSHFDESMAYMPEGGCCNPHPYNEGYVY
ETV5, sequence (P41161 whole entry): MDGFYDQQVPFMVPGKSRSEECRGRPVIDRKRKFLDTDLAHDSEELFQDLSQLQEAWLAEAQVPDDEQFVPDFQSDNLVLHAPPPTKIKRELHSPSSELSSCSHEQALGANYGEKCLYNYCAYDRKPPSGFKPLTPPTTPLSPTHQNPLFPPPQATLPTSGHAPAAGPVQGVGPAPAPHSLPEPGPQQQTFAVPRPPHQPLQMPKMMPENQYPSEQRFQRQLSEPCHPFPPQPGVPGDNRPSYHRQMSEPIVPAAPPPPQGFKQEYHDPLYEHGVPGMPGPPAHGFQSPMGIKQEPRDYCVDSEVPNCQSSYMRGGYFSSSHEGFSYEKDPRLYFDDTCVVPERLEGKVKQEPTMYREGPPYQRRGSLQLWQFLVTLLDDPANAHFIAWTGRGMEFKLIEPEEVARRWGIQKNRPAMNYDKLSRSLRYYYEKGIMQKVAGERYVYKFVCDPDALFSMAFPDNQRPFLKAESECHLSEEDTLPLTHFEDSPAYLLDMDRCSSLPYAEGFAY
CRX, sequence (O43186 whole entry): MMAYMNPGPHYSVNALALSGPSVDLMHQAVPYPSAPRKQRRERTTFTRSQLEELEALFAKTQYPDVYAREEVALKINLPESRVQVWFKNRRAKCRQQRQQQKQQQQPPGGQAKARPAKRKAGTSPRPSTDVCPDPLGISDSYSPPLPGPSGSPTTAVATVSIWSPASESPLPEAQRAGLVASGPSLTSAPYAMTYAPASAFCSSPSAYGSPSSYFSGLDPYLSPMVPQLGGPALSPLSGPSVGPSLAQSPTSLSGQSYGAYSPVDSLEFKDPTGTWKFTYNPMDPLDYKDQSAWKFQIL

Regarding TCCCGG, the binding signal in the assay with FEV is 2.09 fold enrichment (6-mer frequency, TF over GST control); with ETV5, 2.27 fold enrichment (6-mer frequency, TF over GST control); with HSF1, 1.37 fold enrichment (6-mer frequency, TF over GST control); with SPIC, 2.35 fold enrichment (6-mer frequency, TF over GST control); with ELF4, 2 fold enrichment (6-mer frequency, TF over GST control); in the assay with ELK4, 1.91 fold enrichment (6-mer frequency, TF over GST control). Further, the binding signal is 2 fold enrichment (6-mer frequency, TF over GST control) with ETV2; 2.17 fold enrichment (6-mer frequency, TF over GST control) with ELF3; 1.41 fold enrichment (6-mer frequency, TF over GST control) with CRX; 2.21 fold enrichment (6-mer frequency, TF over GST control) in the assay with ETV1; 1.77 fold enrichment (6-mer frequency, TF over GST control) with ERF; 2.2 fold enrichment (6-mer frequency, TF over GST control) with ETV3L. Besides, the binding signal with ETS2 is 2.34 fold enrichment (6-mer frequency, TF over GST control); with SPDEF, 2.76 fold enrichment (6-mer frequency, TF over GST control); with ETV7, 1.92 fold enrichment (6-mer frequency, TF over GST control); with ELF5, 3.07 fold enrichment (6-mer frequency, TF over GST control); in the assay with ETV3 it was 2.44 fold enrichment (6-mer frequency, TF over GST control); with ETV6 it was 2.46 fold enrichment (6-mer frequency, TF over GST control).

Values taken from PMC7862700, “An all-to-all approach to the identification of sequence-specific readers for epigenetic DNA modifications on cytosine”.
